Measurements published in PubChem BioAssay AID686922 (National Center for Advancing Translational Sciences (NCATS), 2013).
Results filed as inconclusive are left out. Active and inactive are the calls of the source. Calls come from the whole dose curve; as a rule, active = well fitted inhibition curve with a large enough effect; inconclusive = small, poorly fitted or top-dose-only effect; inactive = no such curve, though single readings can be large or run the other way.

Experiment: qHTS screen for inhibitors of ELG1-dependent DNA repair in human embryonic kidney (HEK293T) cells expressing luciferase-tagged ELG1: MMS Viability Assay for probe SAR
Settings: HEK293T ELG1-luc + MMS viability, CellTiter-Glo, 16 h; series mostly up to 46.1 µM; activity change, negative = lower viability: at the top concentration
Description: Cancer cells divide rapidly compared to normal cells in the body. During cell division, cancer cells need to duplicate their genome by DNA replication. The failure of genome duplication leads to cancer cells' death. Therefore, inhibitors of DNA replication could specifically kill cancer cells. Based on this concept, many chemotherapeutic agents were developed and have been used to treat cancer patients. However, there are a limited number of agents available in the clinical setting, and some of those that do exist have low efficacy and severe side effects. Therefore, if we can find the compounds that effectively block DNA replication either by directly damaging DNA or by inhibiting other cellular mechanisms, the options for cancer treatment will be broadened. With this in mind, we developed a quantitative high-throughput ELG1-luciferase reporter gene assay. Small molecules that specifically block ELG1 function in response to DNA damage can be identified by monitoring the suppression of luciferase activity. Since ELG1 defines a pathway for repairing DNA damage, agents blocking ELG1 function can be used to sensitize cancer cells to chemotherapeutic agents whose mechanism of action involves the induction of DNA damage. Cytotoxicity of the active compounds in the ELG1 qHTS assay with MMS stimulation (AID 493125) was assessed using the CellTiter-Glo Luminescent Cell Viability Assay kit (Promega, USA). CellTiter-Glo measures the intracellular ATP present in metabolically active cells using Ultra-Glo as the luciferase to detect ATP levels. In brief, the luciferase in the buffer catalyzes the oxidation of luciferin to oxyluciferin and light which is dependent on ATP. […] DMSO and wells with media alone were used as positive and negative controls, respectively. Inactivity to this assay is the desirable outcome. NIH Molecular Libraries Probe Production Network [MLPCN] NIH Chemical Genomics Center [NCGC] MLPCN Grant: R03 MH092164 Assay Provider: Kyungjae Myung, NHGRI, NIH
ELG1-luc HEK293T cells will be seeded in 1536-well plates at a density of 2,000 cells/well. Approximately 5 hours after plating, compounds will be added to the plate by pin tool transfer and MMS will be added by FRD dispenser (final concentration of MMS = 10 µM). 16 hours following the addition of the compounds, cell viability will be measured using CellTiter Glo.

| Compound | activity change, negative = lower viability | Potency |
| --- | --- | --- |
| COc1cc(Nc2nc(-c3ccncc3)nc3ccccc23)ccc1N1CCN(C)CC1 | 4.02% (inactive) |  |
| COc1cc(Nc2nc(-c3ccncc3)nc3ccccc23)ccc1NS(C)(=O)=O | -4.62% (inactive) |  |
| O=[N+]([O-])c1ccc(-c2nc(Nc3ccc(F)c(F)c3)c3ccccc3n2)cc1 | -10.1% (inactive) |  |
| Fc1ccc(Nc2cc(-c3ccccc3)nc(-c3ccncc3)n2)cc1F | -28.5% (inactive) |  |
| COc1ccc(-c2ccc(Nc3nc(-c4ccncc4)nc4ccccc34)cc2F)cc1F | -27.8% (inactive) |  |
| Fc1cc(Nc2nc(-c3ccncc3)nc3ccccc23)ccc1-n1cncn1 |  | inactive |
| Fc1cccc(Nc2nc(-c3ccncc3)nc3ccccc23)c1 | -25.8% (inactive) |  |
| COc1cc(-c2nc(Nc3ccc(F)c(F)c3)c3ccccc3n2)c(F)cn1 |  | 23.5 µM (active) |
